Source: PubChem BioAssay (NCATS)
Values joined by “and” are separate entries in the source; they are usually repeats but may differ in a detail not shown here. Identical values can stand only once. Inconclusive results are not listed. Values without a mark were called inactive. Active and inactive are the calls of the source. The call rests on the fitted dose curve; in most records, active means well fitted curve in the direction sought with a large enough effect; inconclusive means small, poorly fitted or top-dose-only effect, or another doubt; inactive means no such curve, though single readings can be large; an effect the other way counts as inactive or inconclusive.

What follows are compounds tested against Cellular tumor antigen p53 (Homo sapiens) (UniProt P04637) (assay: Primary qHTS for small molecule compounds that upregulate eGFP-tagged delta133p53alpha (in N-terminal) cells. (AID 2060322;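 further: cells pre-induced with doxycycline then dosed without doxycycline; 0% = DMSO vehicle and 100% = reference activator; nearly all actives have a fitted effect of over 75% in size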)). Conditions: NCI-H358 eGFP-delta133p53alpha fluorescence, 24 h; activation: active compounds read high.
Cellular tumor antigen p53 (Homo sapiens), sequence (P04637 whole entry, looked up): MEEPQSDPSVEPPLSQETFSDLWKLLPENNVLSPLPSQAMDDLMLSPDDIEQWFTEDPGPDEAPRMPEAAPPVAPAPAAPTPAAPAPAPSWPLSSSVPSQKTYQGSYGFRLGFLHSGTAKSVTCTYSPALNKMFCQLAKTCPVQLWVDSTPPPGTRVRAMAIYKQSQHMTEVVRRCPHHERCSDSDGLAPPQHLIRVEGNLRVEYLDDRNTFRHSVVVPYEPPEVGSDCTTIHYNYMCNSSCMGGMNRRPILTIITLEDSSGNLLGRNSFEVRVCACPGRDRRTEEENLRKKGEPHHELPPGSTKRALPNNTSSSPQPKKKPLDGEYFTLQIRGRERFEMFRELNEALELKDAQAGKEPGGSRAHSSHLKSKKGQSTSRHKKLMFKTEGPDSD
Method in brief: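 NCI-H358 cells pre-induced 24 h with 10 ng/ml doxycycline for eGFP-delta133p53alpha, plated dox-free and exposed 24 h at 37C to titrated compounds. Fixed, Hoechst-stained; gated GFP peak intensity by laser scanning cytometry, normalized to DMSO (0%) and 57.5 uM 5-azacytidine (100%).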
`N=C(N)SCCc1cnc[nH]1` was tested, and the activation was -28.5%.
With `O=c1[nH]c(=S)[nH]c(-c2ccccc2)c1Cc1c(O)ccc2ccccc12` the activation was -41.1%.
Work on `COC(=O)[C@H]1[C@H]2C[C@H]3c4[nH]c5ccccc5c4CCN3C[C@H]2CC[C@@H]1O` yielded an activation of -1.08%.
In the case of `NS(=O)(=O)c1cc2c(cc1Cl)NC(C1CC3C=CC1C3)NS2(=O)=O` (stereo not drawn), the activation was -1.69% and -18.7%.
`[N-]=[N+]=Nc1ccc(C(=O)CSC[C@H](NC(=O)CC[C@H](N)C(=O)O)C(=O)NCC(=O)O)cc1` showed an activation of -38.2%.
`COc1ccc(CCN(C)CCc2ccc(OC)c(OC)c2)cc1OC` showed an activation of -16.8%.
For `Nc1ncnc2c1ncn2[C@@H]1O[C@H](COP(=O)(O)OP(=O)(O)OP(=O)(O)OP(=O)(O)OC[C@@H]2O[C@H](n3cnc4c(N)ncnc43)[C@@H](O)[C@H]2O)[C@@H](O)[C@H]1O`, the activation was -42.2%.
Compound `C1CCc2nnnn2CC1` has an activation of -8.09%.
`CC(C)COC(=O)OCN1C(=O)CN(CCN2CC(=O)N(COC(=O)OCC(C)C)C(=O)C2)CC1=O` gave an activation of -13.5%.
In the case of `NC[C@@H]1O[C@H](C23CC4CC(CC(C4)C2)C3)Cc2c1ccc(O)c2O`, the activation was 44.4%.
`CN1CCc2ccccc2Cc2[nH]c3ccccc3c2CC1` gave an activation of -5.31%.
`N.N.O=C(O)C1(C(=O)O)CCC1.[Pt+2]` gave an activation of -8.5%.
Work on `O=C(CCc1ccncc1)NNC(=O)N1Cc2ccccc2Oc2ccc(Cl)cc21` yielded an activation of -9.58%.
`CN1CCc2cccc3c2C1Cc1ccc(O)c(O)c1-3` (stereo not drawn) gave an activation of 49.9%.
`C=CCN1CCc2cc(O)c(O)cc2C(c2ccccc2)C1` (stereo not drawn) gave an activation of -43.2%.
For `COc1ccccc1CNCCCCCCNCCCCCCCCNCCCCCCNCc1ccccc1OC`, the activation was -23.6%.
`Cc1cccc(/C=C/c2ccccc2)n1` was tested, and the activation was -2.77%.
Compound `CN1C2CCC1CC(OC(=O)C(O)c1ccccc1)C2` (stereo not drawn) has an activation of 8.16%.
`Cc1cc2c(cc1Cl)N(C(=O)Nc1ccnc3ccccc13)CC2` was tested, and the activation was 4.1%.
Compound `Nc1ncnc2c1ncn2C1CCCC1` has an activation of -5.11%.
In the case of `CC(=O)Oc1cc(C(C)C)c(OCCN(C)C)cc1C`, the activation was -0.837% and 6.26%.
With `CN(C)CCCc1cc(C(=O)Nc2ccc(-c3ccncc3)cc2)ccc1O` the activation was -14.9%.
Work on `Cc1cccc(C2CN(C)CCc3c2cc(O)c(O)c3Cl)c1` (stereo not drawn) yielded an activation of -49.3%.
`N[C@@H](CS(=O)O)C(=O)O` showed an activation of -27.4%.
Compound `COc1cc2c(CCNC(C)=O)c[nH]c2cc1O` has an activation of -10.8%.
`OCCN1CCN(CC/C=C2/c3ccccc3Sc3ccc(C(F)(F)F)cc32)CC1` showed an activation of -48.7%.
For `C#CCN(C)Cc1ccccc1`, the activation was 2.82% and -8.29%.
With `Oc1cc2c(cc1O)CN(C(=S)NCCc1ccc(Cl)cc1)CCC2` the activation was -14.7%.
Work on `NCCC1CCCC(CCN)N1` (stereo not drawn) yielded an activation of 10.3%.
With `CCc1c(C)[nH]c2c1C(=O)C(CN1CCOCC1)CC2` (stereo not drawn) the activation was 4.18% and -34.4%.
`O=C(O)Cc1c[nH]c2ccc(O)cc12` gave an activation of 8.12%.
Work on `CC(C)(C)c1onc(OCP(=O)(O)O)c1CC(N)C(=O)O` (stereo not drawn) yielded an activation of 5.95%.
With `CNCC(O)c1ccc(O)c(O)c1` (stereo not drawn) the activation was 7.34%.
Compound `C[C@](Cc1ccc(O)c(O)c1)(NN)C(=O)O` has an activation of -15.4%.
`CCCCCCCCCCCCCCCCCC(=O)OC(CC(=O)O)C[N+](C)(C)C` (stereo not drawn) showed an activation of -37.9%.
Work on `CCCC[C@@]1(C2CCCC2)Cc2cc(OCC(=O)O)c(Cl)c(Cl)c2C1=O` yielded an activation of -7.36%.
With `CCC1(O)CC2CN(CCc3c([nH]c4ccccc34)[C@@](C(=O)OC)(c3cc4c(cc3OC)N(C=O)C3[C@]45CCN4CC=C[C@@](CC)([C@@H](OC(C)=O)[C@]3(O)C(=O)OC)[C@H]45)C2)C1` (stereo partly drawn) the activation was 32.1%.
In the case of `CC(O)C(O)[C@H]1CNc2nc(N)[nH]c(=O)c2N1` (stereo partly drawn), the activation was -13.4%.
`COc1ccccc1N1CCN(CCN(C(=O)c2ccc(F)cc2)c2ccccn2)CC1` was tested, and the activation was 5.52%.

Each compound was assayed against Cellular tumor antigen p53 (Homo sapiens) (UniProt P04637) (assay: Primary qHTS for small molecule compounds that upregulate eGFP-tagged delta133p53alpha (in C-terminal) cells. (AID 2060324; further: potency means the concentration at half of the fitted maximal effect)). Conditions: NCI-H358 delta133p53alpha-eGFP (C-terminal tag), GFP fluorescence imaging, 24 h; series mostly up to 57.5 µM.
Method in brief: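 Concentration-response screen: compounds titrated onto pre-induced NCI-H358 D133p53a-eGFP cells, incubated one day, fixed with 3.5% PFA. Per-cell GFP peak intensity was gated, then normalized against intraplate controls.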
In the case of `N=C(N)SCCc1cnc[nH]1`, the Potency was “inactive”.
For `O=c1[nH]c(=S)[nH]c(-c2ccccc2)c1Cc1c(O)ccc2ccccc12`, the Potency was “inactive”.
In the case of `COC(=O)[C@H]1[C@H]2C[C@H]3c4[nH]c5ccccc5c4CCN3C[C@H]2CC[C@@H]1O`, the Potency was “inactive”.
With `NS(=O)(=O)c1cc2c(cc1Cl)NC(C1CC3C=CC1C3)NS2(=O)=O` (stereo not drawn) the Potency was “inactive”.
For `[N-]=[N+]=Nc1ccc(C(=O)CSC[C@H](NC(=O)CC[C@H](N)C(=O)O)C(=O)NCC(=O)O)cc1`, the Potency was “inactive”.
For `COc1ccc(CCN(C)CCc2ccc(OC)c(OC)c2)cc1OC`, the Potency was “inactive”.
With `Nc1ncnc2c1ncn2[C@@H]1O[C@H](COP(=O)(O)OP(=O)(O)OP(=O)(O)OP(=O)(O)OC[C@@H]2O[C@H](n3cnc4c(N)ncnc43)[C@@H](O)[C@H]2O)[C@@H](O)[C@H]1O` the Potency was “inactive”.
`C1CCc2nnnn2CC1` was tested, and the Potency was “inactive”.
For `CC(C)COC(=O)OCN1C(=O)CN(CCN2CC(=O)N(COC(=O)OCC(C)C)C(=O)C2)CC1=O`, the Potency was “inactive”.
For `NC[C@@H]1O[C@H](C23CC4CC(CC(C4)C2)C3)Cc2c1ccc(O)c2O`, the Potency was 23.9 µM (active).
With `CN1CCc2ccccc2Cc2[nH]c3ccccc3c2CC1` the Potency was 26.9 µM (active).
In the case of `N.N.O=C(O)C1(C(=O)O)CCC1.[Pt+2]`, the Potency was “inactive”.
In the case of `O=C(CCc1ccncc1)NNC(=O)N1Cc2ccccc2Oc2ccc(Cl)cc21`, the Potency was “inactive”.
In the case of `CN1CCc2cccc3c2C1Cc1ccc(O)c(O)c1-3` (stereo not drawn), the Potency was “inactive”.
For `C=CCN1CCc2cc(O)c(O)cc2C(c2ccccc2)C1` (stereo not drawn), the Potency was “inactive”.
`COc1ccccc1CNCCCCCCNCCCCCCCCNCCCCCCNCc1ccccc1OC` was tested, and the Potency was “inactive”.
In the case of `Cc1cccc(/C=C/c2ccccc2)n1`, the Potency was “inactive”.
`CN1C2CCC1CC(OC(=O)C(O)c1ccccc1)C2` (stereo not drawn) was tested, and the Potency was “inactive”.
With `Cc1cc2c(cc1Cl)N(C(=O)Nc1ccnc3ccccc13)CC2` the Potency was “inactive”.
`Nc1ncnc2c1ncn2C1CCCC1` was tested, and the Potency was “inactive”.
With `CC(=O)Oc1cc(C(C)C)c(OCCN(C)C)cc1C` the Potency was “inactive”.
For `CN(C)CCCc1cc(C(=O)Nc2ccc(-c3ccncc3)cc2)ccc1O`, the Potency was “inactive”.
`Cc1cccc(C2CN(C)CCc3c2cc(O)c(O)c3Cl)c1` (stereo not drawn) was tested, and the Potency was “inactive”.
For `N[C@@H](CS(=O)O)C(=O)O`, the Potency was “inactive”.
`COc1cc2c(CCNC(C)=O)c[nH]c2cc1O` was tested, and the Potency was “inactive”.
For `OCCN1CCN(CC/C=C2/c3ccccc3Sc3ccc(C(F)(F)F)cc32)CC1`, the Potency was “inactive”.
With `C#CCN(C)Cc1ccccc1` the Potency was “inactive”.
`Oc1cc2c(cc1O)CN(C(=S)NCCc1ccc(Cl)cc1)CCC2` was tested, and the Potency was “inactive”.
`NCCC1CCCC(CCN)N1` (stereo not drawn) was tested, and the Potency was “inactive”.
With `CCc1c(C)[nH]c2c1C(=O)C(CN1CCOCC1)CC2` (stereo not drawn) the Potency was “inactive”.
For `O=C(O)Cc1c[nH]c2ccc(O)cc12`, the Potency was “inactive”.
With `CC(C)(C)c1onc(OCP(=O)(O)O)c1CC(N)C(=O)O` (stereo not drawn) the Potency was “inactive”.
In the case of `CNCC(O)c1ccc(O)c(O)c1` (stereo not drawn), the Potency was “inactive”.
For `C[C@](Cc1ccc(O)c(O)c1)(NN)C(=O)O`, the Potency was “inactive”.
For `CCCCCCCCCCCCCCCCCC(=O)OC(CC(=O)O)C[N+](C)(C)C` (stereo not drawn), the Potency was “inactive”.
For `CCCC[C@@]1(C2CCCC2)Cc2cc(OCC(=O)O)c(Cl)c(Cl)c2C1=O`, the Potency was “inactive”.
For `CCC1(O)CC2CN(CCc3c([nH]c4ccccc34)[C@@](C(=O)OC)(c3cc4c(cc3OC)N(C=O)C3[C@]45CCN4CC=C[C@@](CC)([C@@H](OC(C)=O)[C@]3(O)C(=O)OC)[C@H]45)C2)C1` (stereo partly drawn), the Potency was “inactive”.
With `CC(O)C(O)[C@H]1CNc2nc(N)[nH]c(=O)c2N1` (stereo partly drawn) the Potency was “inactive”.
With `COc1ccccc1N1CCN(CCN(C(=O)c2ccc(F)cc2)c2ccccn2)CC1` the Potency was “inactive”.
